# Molecular target: Small nuclear ribonucleoprotein G (UniProt P62308)
# Experiment: cross-link between two proteins; cross-linking mass spectrometry
substance,measurement,value
"Small nuclear ribonucleoprotein-associated proteins B and B', P14678",listed as a hit,yes
